{"source": "PubChem BioAssay (EPA / NIEHS)", "note": "Activity calls are given as the source filed them. How the source made its calls: active means hit-call score of the fitted dose curve at least 0.9, where 1 is the maximum; inactive means score below 0.9.", "data": [{"biological_target": "X-box-binding protein 1 (Homo sapiens) (UniProt P17861)", "sequence (P17861 whole entry, looked up)": "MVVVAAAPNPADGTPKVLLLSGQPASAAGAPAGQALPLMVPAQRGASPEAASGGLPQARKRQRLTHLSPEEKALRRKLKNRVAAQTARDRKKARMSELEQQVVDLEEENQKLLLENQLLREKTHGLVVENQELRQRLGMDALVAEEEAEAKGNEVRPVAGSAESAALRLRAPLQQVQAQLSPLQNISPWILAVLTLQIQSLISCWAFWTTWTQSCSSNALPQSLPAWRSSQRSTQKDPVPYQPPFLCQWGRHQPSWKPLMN", "test": "ATG_Xbp1_CIS: Attagene CIS-FACTORIAL HepG2 Assay for human X-box Binding Protein 1 (XBP1) (AID 2282972)", "conditions": "HepG2 XBP1 cis-element reporter, Attagene multiplex; actives raise or lower the signal", "method": "ATG_CIS is a cell-based, multiplexed-readout assay that uses HepG2, a human liver cell line, with measurements taken at 24 hours after chemical dosing in a 24-well plate.ATG_Xbp1_CIS is one of 52 assay component(s) measured or calculated from the ATG_CIS assay. It is designed to make measurements of mRNA induction, a form of inducible reporter, as detected with fluorescence intensity signals by Reverse transcription polymerase chain reaction (RT-PCR) and Capillary electrophoresis technology.Data from the assay component ATG_Xbp1_CIS was analyzed into 1 assay endpoint. This assay endpoint, ATG_Xbp1_CIS, was analyzed with bidirectional fitting relative to DMSO as the negative control and baseline of activity. Using a type of inducible reporter, measures of mRNA for gain or loss-of-signal activity can be used to understand the reporter gene at the transcription factor-level as they relate to the gene XBP1. Furthermore, this assay endpoint can be referred to as a primary readout, because this assay has produced multiple assay endpoints where this one serves a reporter gene function. To generalize the intended target to other relatable targets, this assay endpoint is annotated to the dna binding intended target family, where the subfamily is basic leucine zipper.\nHuman liver HepG2 cells are transiently transfected with multiple reporter transcription units (MRTUs) in 6-well plates using FuGene 6 reagent (Roche; 3 ml FuGene/1 mg DNA). The MRTU constructs are regulated by a cis-regulating element (promoter). […] A major difference between the CIS and TRANS system is that in CIS activities of endogenous TFs are measured, whereas the TRANS assay evaluates changes in activities of exogenous, chimeric NR-Gal4 proteins. […] At the end of 24 hour incubation, total RNA was isolated using TriZol reagent (Invitrogen). The isolated RNA is then reverse-transcribed using oligo(dT) primer and Mo-MLV reverse transcriptase (Invitrogen) with DNAse I (Ambion) treatment for 30 min. The one-tenth of the produced cDNA was amplified by PCR using Taq DNA polymerase (Invitrogen) and two reporter sequence-specific primers. The PCR products were fluorescently labeled by primer extension with 6-arboxyfluorescein (6-FAM) 5'-labeled reporter sequence-specific primer (2 min at 95 C, 20 s at 68 C and 10 min at 72 C) and these products were digested with 5U of HpaI (New England Biolabs) for 2h at 37 C. The fragments were purified using Qiaquick PCR columns (Qiagen), analyzed on an ABI 3130xL genetic analyzer (Applied Biosystems) with peak positions identified by using a set of X-rhodamine (ROX)-labeled MapMarker1000 molecular weight standards (BioVentures). The raw capillary electrophoresis data was processed using Attagraph software (Attagene).", "values": [{"molecule": "O=C(CCl)c1ccccc1", "outcome": "inactive"}, {"molecule": "O=C(NCNC(=O)NC1C(=O)NC(=O)N1CO)NC1C(=O)NC(=O)N1CO", "note": "(stereo not given)", "AC50": "151 µM (active)"}, {"molecule": "C=C(Cl)CCl", "outcome": "inactive"}, {"molecule": "CCOP(O)OCC", "outcome": "inactive"}, {"molecule": "Nc1c(Cl)c(Cl)c(Cl)c(Cl)c1Cl", "outcome": "inactive"}, {"molecule": "CC(C)c1ccc(O)cc1", "outcome": "inactive"}, {"molecule": "BrCBr", "outcome": "inactive"}, {"molecule": "N#CCCCCC#N", "outcome": "inactive"}, {"molecule": "Nc1ccc(Cl)c(Cl)c1", "outcome": "inactive"}, {"molecule": "CCCCCCCCCCCCCCCC[N+](C)(C)C", "outcome": "inactive"}, {"molecule": "CCC(C)c1cc(C(C)(C)C)cc(-n2nc3ccccc3n2)c1O", "note": "(stereo not given)", "outcome": "inactive"}, {"molecule": "Oc1ccc(Cl)cc1", "outcome": "inactive"}, {"molecule": "Cc1ncc(C[n+]2csc(CCO)c2C)c(N)n1", "outcome": "inactive"}, {"molecule": "c1ccc(Nc2ccc3ccccc3c2)cc1", "outcome": "inactive"}, {"molecule": "ClCC(Cl)Cl", "outcome": "inactive"}, {"molecule": "CCOC(=O)COc1ccc(Cl)cc1Cl", "outcome": "inactive"}, {"molecule": "C[N+](C)(C)CC(=O)[O-]", "outcome": "inactive"}, {"molecule": "O=C(NC(=O)c1c(F)cccc1F)Nc1ccc(Oc2ccc(C(F)(F)F)cc2Cl)cc1F", "outcome": "inactive"}, {"molecule": "CN(N=O)c1ccccc1", "outcome": "inactive"}, {"molecule": "CCCCOP(=O)(O)OCCCC", "outcome": "inactive"}, {"molecule": "CC(C)(O)C#N", "outcome": "inactive"}, {"molecule": "CCCCCc1cc(O)cc(O)c1", "AC50": "51.7 µM (active)"}, {"molecule": "C=C(Cl)Cl", "outcome": "inactive"}, {"molecule": "CN1C[C@H](C(=O)N[C@]2(C)O[C@@]3(O)[C@@H]4CCCN4C(=O)[C@H](Cc4ccccc4)N3C2=O)C=C2c3cccc4[nH]cc(c34)C[C@H]21", "outcome": "inactive"}, {"molecule": "CCC1CCC(=O)O1", "note": "(stereo not given)", "outcome": "inactive"}, {"molecule": "C=CC(=O)OCCO", "AC50": "131 µM (active)"}, {"molecule": "CCCCNP(N)(N)=S", "outcome": "inactive"}, {"molecule": "CCCCCCCCCCCC#N", "AC50": "173 µM (active)"}, {"molecule": "O=C(O)CCCc1ccc(N(CCCl)CCCl)cc1", "outcome": "inactive"}, {"molecule": "Nc1ccccc1C(=O)OCCc1ccccc1", "outcome": "inactive"}, {"molecule": "COc1cc(OC)c(OC)cc1C=O", "outcome": "inactive"}, {"molecule": "C=CC(=O)OCCCCOC(=O)C=C", "outcome": "inactive"}, {"molecule": "O=C(CCN1CC1)OCC(CO)(COC(=O)CCN1CC1)COC(=O)CCN1CC1", "outcome": "inactive"}, {"molecule": "CC(=O)c1cc2c(cc1C)C(C)(C)C(C)CC2(C)C", "note": "(stereo not given)", "AC50": "66.6 µM (active)"}, {"molecule": "CC[N+](=O)[O-]", "outcome": "inactive"}, {"molecule": "C=CC(=O)OCC(CC)CCCC", "note": "(stereo not given)", "outcome": "inactive"}, {"molecule": "CCN(CC)C(=S)S", "outcome": "inactive"}, {"molecule": "N#Cc1cccc(C#N)c1", "outcome": "inactive"}, {"molecule": "CC(C)[C@@H](C(=O)O[C@@H](C#N)c1cccc(Oc2ccccc2)c1)c1ccc(Cl)cc1", "outcome": "inactive"}, {"molecule": "CSc1nc(N=[N+]=[N-])nc(NC(C)C)n1", "outcome": "inactive"}]}]}
